The text below walks through data of ChEMBL document CHEMBL4513216, “Probing the Open Global Health Chemical Diversity Library for Multistage-Active Starting Points for Next-Generation Antimalarials” (ACS Infect Dis, 2020).

Hit rate of the full screen: of about 69,000 compounds, about 8,600 (12%) showed an effect of 50% or more. The sample as a whole holds a higher share of strong results than the screen did.

This experiment relates to Plasmodium berghei. The experiment in a line: Screen against P. berghei liver stage (PbLuc), transformed with Luciferase, at 10uM. It counts as functional, HepG2. Particulars: tested at 10 uM.
With `CCN(Cc1nccs1)Cc1cc(Cl)ccc1OC`, the INHIBITION is 15.3%.

As for `Cc1ccnc(NCc2ccccc2N2CCOCC2)n1`, the INHIBITION worked out at 46.3%.

Take `OCCC[C@@H]1CN(c2ncc(Cl)cc2Cl)CC[C@@H]1N1CCOCC1`: the INHIBITION came to 1.93%.

Turning to `CC(C)NC(=O)CCCn1cnc2ccccc2c1=O`, the INHIBITION was 10.5%.

For the compound `CCc1ccccc1NCc1nc2[nH]c(C)c(C)c(=O)n2n1`, the INHIBITION is listed as 52.5%.

In the case of `CCc1nn(-c2cc(Oc3cc(C)ccc3C)ncn2)c(N)c1C#N`, the INHIBITION turned out to be 57.8%.

In the case of `Cn1cc(N2C[C@@H]3CN(CC4CCOCC4)C[C@@H]3C2=O)cn1`, the INHIBITION is given as 68.4%.

Take `CNc1cc(C)nc(NC2CCCN(C3Cc4ccccc4C3)C2)n1` (centres undefined): the INHIBITION came to 79.4%.

With `COC(=O)c1ccoc1CN(C)Cc1cc(OC)c(OC)cc1C`, the INHIBITION is 7.43%.

As to `COc1ccccc1OCCc1cc(C2CCNC2)n[nH]1` (centres undefined), the INHIBITION is reported as 41.2%.

As to `Cc1nccn1[C@@H]1CC[C@@H](N(C)S(=O)(=O)c2cccc(F)c2)[C@H]1O`, the INHIBITION stood at 16.96%.

Take `Cc1ccc(C(=O)N2CCN(Cc3ccc(C#N)cc3)CC2)n1C`: the INHIBITION turned out to be 54.4%.

`CC(C)(C)c1cn(C2CCN(C(=O)c3cnccn3)CC2)nn1`: the INHIBITION turned out to be 61.1%.

In the case of `O=C(NCCNc1ccccn1)Nc1cc(C(F)(F)F)c[nH]c1=O`, the INHIBITION is 7.4%.

For `CC1=N[C@@]2(CC[C@@H]3CN(S(=O)(=O)N(C)C)C[C@@H]32)C(=O)N1CC(C)C`, the INHIBITION was 7.96%.

Turning to `Cc1ccc2cc(C(=O)N3CCCC3Cn3cccn3)[nH]c2c1` (centres undefined), the INHIBITION was -167%.

For `O=C(Nc1nc2c(s1)CN(S(=O)(=O)C1CC1)CC2)c1ccccn1`, the INHIBITION was 39.3%.

For the compound `O=c1[nH]nc2c(N3CCOCC3)nccn12`, the INHIBITION came out at 56.5%.

`CC1CN(C(=O)CN(Cc2ccccc2Cl)C2CCCC2)CCO1` (centres undefined): the INHIBITION is on record as -0.219%.

Take `Cc1cc(C(=O)N[C@H]2CN(CCC(N)=O)C[C@@H]2C2CC2)sc1C`: the INHIBITION was found to be 50.5%.

Regarding `O=C(c1ccnnc1)N1CC[C@@H](O)[C@@H]1Cc1ccccc1`, the INHIBITION is listed as -3.58%.

In the case of `O=c1ccc(-n2ccnc2)nn1CCNS(=O)(=O)c1ccc(F)c(Cl)c1`, the INHIBITION stood at -1.99%.

`CNC(=O)C1(C)CN(c2nc(C)cc(C)n2)CCO1` (centres undefined): the INHIBITION is listed as -3.94%.

Take `Cc1nc(CN2CCN(S(=O)(=O)N3CCOCC3)CC2)oc1C`: the INHIBITION was 31.2%.

Take `Cc1ccc(F)c(C(=O)NC2CCC(N3C(=O)CCC3=O)CC2)c1` (centres undefined): the INHIBITION is -35%.

Turning to `COCCN(Cc1sccc1C)c1nc(C)nc2sccc12`, the INHIBITION stood at 14.6%.

Turning to `CCC(NC(=O)c1cc(OC)c2c(c1)OCCO2)c1cccs1` (centres undefined), the INHIBITION is on record as 24.3%.

With `CC(=O)N[C@@H]1CN(C(=O)c2ccc[nH]2)C[C@H]1c1ccc(C)o1`, the INHIBITION is listed as 45.1%.

`Cc1cnn(CC2CN(Cc3nc(C)c(C)o3)CCO2)c1` (centres undefined): the INHIBITION was found to be 11.4%.

In the case of `CCc1nc(C)c(C(=O)NCCNc2ncccc2C#N)s1`, the INHIBITION was determined as 2.3%.

As to `c1cnc(N2CCO[C@H]3CN(CC4CC4)C[C@H]32)nc1`, the INHIBITION is listed as 35.2%.

As for `CCN(CC)S(=O)(=O)N1CCCC(c2nccn2Cc2cccnc2)C1` (centres undefined), the INHIBITION is 15.2%.

Regarding `c1csc(-c2nc(CN3CCCCC3Cn3cccn3)co2)c1` (centres undefined), the INHIBITION was 11.5%.

`Cc1cccc(S(=O)(=O)NCC(C)(C)CC(C)O)c1C#N` (centres undefined): the INHIBITION is recorded as 18.8%.

Turning to `O=C1NCCN(CC2CC2)C12CCN(Cc1ccccc1)CC2`, the INHIBITION amounted to 47.4%.

Consider `CN(C)Cc1ccnc(C2CCCN2Cc2cccc(F)c2F)n1` (centres undefined), for which the INHIBITION came to 15.9%.

As for `Cc1ccc(CN2CC[C@H]3[C@H](CC(Cn4cccn4)N3C)C2)s1` (some centres undefined), the INHIBITION is listed as 25.3%.

With `CN(C)c1ccccc1C(=O)N1CCCC(c2cccc(C(=O)O)c2)C1` (centres undefined), the INHIBITION was determined as 33.4%.

As for `O=C(NCC(c1cccs1)N1CCOCC1)c1ccc(F)cc1Cl` (centres undefined), the INHIBITION is recorded as -14.5%.

Take `Cc1ccc(CN(C)C(=O)CN2CCCC(Cn3cncn3)C2)o1` (centres undefined): the INHIBITION is reported as 15.6%.

With `Cc1ccc(-c2nnc(SCC(=O)O)n2-c2ccccc2)cc1`, the INHIBITION is reported as 5.11%.

As for `COc1ccc(Cl)cc1C(=O)N1C[C@@H](NC(=O)N(C)C)[C@H](C(C)C)C1`, the INHIBITION is 0.76%.

Turning to `CN(CC(=O)NCc1ccco1)Cc1nc2c(s1)CCCC2`, the INHIBITION is on record as 40.8%.

As to `COc1ccccc1C1(CNC(=O)NCc2noc(C)n2)CC1`, the INHIBITION is given as 4.66%.

Regarding `CSCC[C@@H]1CN2CCC[C@H]2CN1Cc1coc2ccc(Cl)cc2c1=O`, the INHIBITION was 7.11%.

As for `CCN(CC)C(=O)Cn1ccc2cc(NC(=O)NC3CC3)ccc21`, the INHIBITION is given as -22.91%.

Take `Cc1cnc(N2C[C@H]3C[C@H](C(=O)N4CCN(C)CC4)N(C)[C@H]3C2)nc1`: the INHIBITION is -18.2%.

Regarding `Fc1ccccc1C1NCCc2cc3c(cc21)OCCO3` (centres undefined), the INHIBITION is 2.6%.

In the case of `Cc1cc(NC(=O)CNC2CCc3ncnn3C2)no1` (centres undefined), the INHIBITION is on record as 17.4%.

As to `Cc1noc(-c2ccc(N(C)Cc3cccnc3)nc2)n1`, the INHIBITION worked out at 28.7%.

With `CC(=O)NCC1CCN(c2cc(C)nc(-c3ccncc3)n2)CC1`, the INHIBITION amounted to 33.3%.

On to `CC(C)CC(NC(=O)CSc1ccc(F)c(Cl)c1)C(=O)O` (centres undefined), for which the INHIBITION was found to be 75.8%.

For `Cn1cc(N2CC3(CCN(Cc4nccs4)CC3)OCC2=O)cn1`, the INHIBITION is on record as 26.3%.

Take `CCNc1ncc(C(=O)N2CCOC(CCCc3ccccc3)C2)cn1` (centres undefined): the INHIBITION is given as 42.1%.

Consider `Cc1cnn(CC2CCCN2C(=O)c2c(F)cccc2Cl)c1` (centres undefined), for which the INHIBITION is reported as -59.4%.

As to `O=C(NCC1CC1)C1CN(Cc2ccncc2)Cc2ccnn2C1` (centres undefined), the INHIBITION was determined as -2.35%.

For `N[C@@H](Cc1ccccc1)c1nnc(S(=O)(=O)Cc2cccc(Cl)c2)o1`, the INHIBITION is given as -3.73%.

In the case of `Cc1ncc(-c2ccnc(NCCc3ccc(F)cc3)n2)c(=O)[nH]1`, the INHIBITION came out at 72.3%.

For `COc1ccc(CNC(=O)NC(C)(CO)C2CC2)c(C(F)(F)F)c1` (centres undefined), the INHIBITION is 17.8%.

Turning to `CCCNC(=O)CN1CCOC(CC)C1` (centres undefined), the INHIBITION worked out at 61.3%.

Regarding `CCc1cnc(C)nc1NC1CC(=O)N(CC2CCCCC2)C1` (centres undefined), the INHIBITION is -20.8%.

Take `COc1ccc(CCC(=O)Nc2ccncc2C)cc1`: the INHIBITION came to 12.8%.

On to `CSc1ccc(CN(C)C(=O)c2cc3c([nH]c2=O)CCCC3=O)cc1`, for which the INHIBITION amounted to 7.99%.

As for `Cc1noc(C2CCCN(Cn3cc(Br)cn3)C2)n1` (centres undefined), the INHIBITION amounted to -12.2%.

For `CCCN1CCN(C(=O)c2cccnc2)CC1`, the INHIBITION was 64.7%.

For `c1cnc(NC2COC3(CCN(Cc4nccs4)CC3)C2)cn1` (centres undefined), the INHIBITION is reported as 42.7%.

As for `COc1ccccc1C(C)CNC(=O)c1c(C)nn(C)c1OC` (centres undefined), the INHIBITION turned out to be 0.705%.

In the case of `CN(C(=O)c1cc(Cl)c[nH]1)C1CCN(c2ccccn2)CC1`, the INHIBITION was 50.4%.

Take `CCC1CN(CC(=O)NCCC#N)CCO1` (centres undefined): the INHIBITION was found to be 52.6%.
